FLuc modulator = firefly luciferase modulation, counter-screen for miR-21 project; P08659; purified FLuc, Km substrates, luminescence inhibition; Potency, µM (top dose mostly 57.5 µM), for inactives: top-dose activity change, negative = inhibition, actives largely listed as inhibitors; actives 6.9% (n = 360,000);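 further: plate controls were vehicle for no effect and reference inhibitor for full effect; nearly all actives have a fitted effect of over 55% in size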
Target sequence (P08659 whole entry, looked up): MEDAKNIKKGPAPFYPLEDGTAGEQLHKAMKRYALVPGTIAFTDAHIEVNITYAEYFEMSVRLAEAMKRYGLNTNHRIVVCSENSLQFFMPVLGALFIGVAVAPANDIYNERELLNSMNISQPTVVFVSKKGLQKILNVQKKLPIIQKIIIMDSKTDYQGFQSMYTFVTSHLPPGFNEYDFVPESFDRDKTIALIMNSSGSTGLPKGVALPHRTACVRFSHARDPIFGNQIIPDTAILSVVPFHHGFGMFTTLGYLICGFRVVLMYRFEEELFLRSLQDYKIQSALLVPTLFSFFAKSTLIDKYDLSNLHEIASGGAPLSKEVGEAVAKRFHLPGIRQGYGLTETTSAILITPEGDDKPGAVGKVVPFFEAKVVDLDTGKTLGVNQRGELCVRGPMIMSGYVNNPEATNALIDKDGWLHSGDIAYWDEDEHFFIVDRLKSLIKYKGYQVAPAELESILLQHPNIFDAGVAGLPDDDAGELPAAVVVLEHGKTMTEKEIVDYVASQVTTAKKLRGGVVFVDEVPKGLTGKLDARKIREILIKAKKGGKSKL
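Purified P. pyralis luciferase, 10 nM final, with Km-level 10 uM D-luciferin and 10 uM ATP in 50 mM Tris acetate pH 7.5, 10 mM Mg acetate, 0.01% Tween-20, 0.05% BSA; 6-point qHTS titration about 60 µM downward; luminescence read.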
SMN2 splice up = enhancers of SMN2 splice variant expression | HEK293 SMN2-luciferase splicing reporter, luminescence, 30-36 h | Potency, µM (highest dose often 46.1 µM), for inactives: top-dose activity change, positive = activation, hits mostly activators | actives 2.8% (n = 210,000) | AID 1458; further: % of control where 0% means no effect; nearly all actives have a fitted effect of over 55% in size
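HEK293 cells carry an SMN2 […]–luciferase reporter in which exon 7 inclusion puts luciferase in frame. Cells were plated 10-12 h before compound addition, then incubated 30-36 h at 37C. ONE-Glo luminescence was read; sodium butyrate at 4.5 mM final served as control.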
Rab9 prom act = Rab9 promoter activation | Potency, µM (highest dose often 9.22 µM), for the others: at the top dose activation, negative = inhibition, usual class: activators | Huh7 Rab9 promoter-luciferase reporter, luminescence, 24 h | AID 485297 | actives 2.8% (n = 320,000); further: % of control where 0% means no effect; nearly all actives have a fitted effect of over 60% in size
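Huh7 cells stably carrying a Rab9 promoter-luciferase reporter, 1500 cells per well in OP-MEM I with 10% FBS, treated with compound 24 hours at 37C. Luciferase activity read by luminescence after 10 minutes with Amplite reagent.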
ELG1 genotox = genotoxicity induction in ELG1-luciferase HEK293T cells | HEK293T ELG1-luciferase reporter, luminescence, 16 h | actives 1.3% (n = 330,000) | Potency, µM (series often up to 46 µM), without a hit: top-dose activity change, positive = activation, most hits filed as activators; further: % of control where 0% means no effect; nearly all actives have a fitted effect of over 60% in size
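ELG1-luciferase HEK293T cells, 2,000/well; compound pinned in; 16 hr, 37 °C, 5% CO2; ONE-Glo, 30 min RT; luminescence on CCD imager.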
NPC1 promoter act = activators of NPC1 promoter. Potency, µM (titrated, usually from 9.22 µM), for inactives: at the top dose activation, most hits filed as activators. actives 2.4% (n = 320,000). Huh7 NPC1 promoter luciferase reporter, 24 h. AID 485313; further: % of control where 0% means no effect; nearly all actives have a fitted effect of over 60% in size
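Luciferase expression driven by the NPC1 promoter was measured in stably transfected Huh7 cells after a 24 h compound incubation, using a luciferase reagent and a luminescence read.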
* = called active by the depositor; ? = inconclusive; . = no result shown; [ ] = dose if it differs, or a comment. In the library only some 7.5% were active in any assay of this set; here they are far more common. The call rests on the fitted dose curve; in most records, active means well fitted curve in the direction sought with a large enough effect; inconclusive means small, poorly fitted or top-dose-only effect, or another doubt; inactive means no such curve, though single readings can be large; an effect the other way counts as inactive or inconclusive. Potency means the concentration at half of the fitted maximal effect.

SMILES | FLuc modulator | SMN2 splice up | Rab9 prom act | ELG1 genotox | NPC1 promoter act
COc1cccc(Nc2nc3ccc(OC)cc3s2)c1 | 4.3µM* | 20µM* | 4.5µM* | ? | ?
O=C(N/N=C/C(Br)=C/c1ccccc1)c1n[nH]c2c1CCC2 | 2.7µM* | 10µM* | 0% | ? | ?
Cc1ccc(Cn2c(CN3CCN(c4cccc(Cl)c4)CC3)nc3c2c(=O)n(C)c(=O)n3C)cc1 | -6% | -8% | . | . | .
COc1ccc(CNC(=O)CN(Cc2ccco2)C(=O)CNS(=O)(=O)c2ccc(F)cc2)cc1 | 1% | . | -1% | 0% | -1%
Nn1c(SCC(=O)Nc2nnc(-c3ccccc3)o2)nnc1C1CC1 | 8.5µM* | . | -2% | -1% | 11%
CCOc1ccc(NC(=O)CSc2nc3ccsc3c(=O)n2C(C)CC)cc1 (stereo not given) | 3% | . | . | . | .
Cc1c(-c2cccc(NC(=O)Nc3ccc(Cl)cc3)c2)nc2ncccn12 | 11µM* | . | . | . | .
Cc1ccc(Nc2nc(N)c([N+](=O)[O-])c(NCc3ccco3)n2)cc1C | 24µM* | ? | 26% | 9% | ?
O=C(COC(=O)c1ccccc1Cl)Nc1cccnc1Cl | ? | . | 0% | 2% | 0%
Cc1ccc(NC(=O)c2cncc(Br)c2)c(O)c1 | 17µM* | ? | ? | -1% | ?
c1ccc2c(c1)Cn1nc(Cc3nc4c(s3)CCCC4)nc1-2 | 17µM* | ? | ? | ? | 6%
COc1ccccc1NC1=Nc2cccc3cccc1c23 | 19µM* | . | -1% | -1% | 2%
CC(=O)CSc1ncnc2sc3c(c12)CCC(C)C3 (stereo not given) | 15µM* | 12% | 1% | 8% | 10%
O=C1/C(=C/c2cccc(Cl)c2)CSc2sccc21 | 1% | . | -2% | -2% | -1%
C=CCNC(=O)N1CCCC(C(=O)c2cccc(OC(C)C)c2)C1 (stereo not given) | 17µM* | . | 3.5µM* | ? | ?
O=C(NNc1c2ccccc2nc2ccccc12)c1ccc(O)cc1 | 17µM* | -45% | 8% | 5% | 1%
CN(C)C(=O)c1c(NC(=O)c2ccccc2F)sc2c1CCCC2 | -5% | -11% | . | . | .
O=C(CSc1nc2c(oc3ccccc32)c(=O)n1Cc1ccco1)Nc1ccccc1Cl | 2% | -3% | . | . | .
O=C(N/N=C/c1ccc2cccc(OCc3ccccc3)c2n1)c1ccc(Cl)cc1 | 6.7µM* | -4% | 4% | -10% | 6%
Cc1ccc(-n2ncc3c(N4CCN(C)CC4)ncnc32)cc1Cl | 5.4µM* | . | . | . | .
COC(=O)CCCc1nc2ccccc2s1 | ? | -7% | 1% | 6% | -1%
Nc1nc2nc(-c3ccccc3)cc(=O)n2[nH]1 | 12µM* | 0% | 17% | -7% | 0%
COc1cc(/C=N/Nc2ccccc2)ccc1OC(=O)c1cccs1 | 21µM* | ? | 15% | ? | 5%
Cc1ccc(S(=O)(=O)c2nc(-c3ccco3)oc2SC(C)C)cc1 | 4% | -9% | 0% | 2% | 1%
CC1CC(C)CN(CCCNC(=O)c2ccc3c(c2)ncn3C2CCCC2)C1 (stereo not given) | 4% | . | -3% | 5% | -3%
CC(=O)Cc1nsc(NC(=O)c2ccc(-c3cc(C(F)(F)F)ccc3Cl)o2)n1 | -18% | ? | -16% | -12% | -14%
CCOc1ccc(-c2c(C)nn3c(-c4ccccc4)c(C(=O)NCCOC)cnc23)cc1OCC | -2% | . | . | . | .
COc1cccc(C2Nc3ccc4ccccc4c3C3=C2C(=O)CCC3)c1O (stereo not given) | -2% | . | -6% | 15% | -7%
O=C(Nc1cccnc1)c1cc(F)c(F)cc1Cl | -1% | 0% | -9% | -3% | -4%
O=C(Nc1cc2c(cc1C(=O)O)OCCCO2)c1ccc(C(F)(F)F)cc1 | 13µM* | . | 2.8µM* | 18µM* | 4µM*
